This note sets out measurements from PubChem BioAssay (Tox21).

The nature of experiment [1]: qHTS assay to identify small molecule antagonists of the peroxisome proliferator-activated receptor delta (PPARd) signaling pathway - cell viability counter screen (AID 743213). Note: nearly all actives have a fitted effect of over 50% in size. Note: potency is the fitted concentration of half-maximal effect. The method in brief: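 Same-well viability: cells pre-incubated 5 h, dosed with compound plus 300 nM L165041, kept 17 h at 37 C, FRET substrate 2 h RT, then CellTiter-Glo 30 min RT and luminescence.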
A general note: Quantitative high-throughput screening tests each substance at several concentrations.

Experiment [2] has as its target Bile acid receptor (Homo sapiens) (UniProt Q96RI1). Description: qHTS assay to identify small molecule antagonists of the farnesoid-X-receptor (FXR) signaling pathway (AID 743217; active = well fitted inhibition curve with a large enough effect in the signal ratio in the repeat runs, not every such curve was filed as active; the % refers to the signal ratio; note: potency is the fitted concentration of half-maximal effect). Put shortly: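 Cells carrying a UAS-driven beta-lactamase reporter (GeneBLAzer FXR-UAS-bla HEK 293T) were plated and rested 5 h at 37 °C. Compounds in DMSO were added alongside chenodeoxycholic acid agonist at 50 uM final and left 16 h at 37 °C before FRET substrate readout.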

Experiment [3] in a line: qHTS assay to identify small molecule agonists of the farnesoid-X-receptor (FXR) signaling pathway - cell viability counter screen (AID 743218). Note: nearly all actives have a fitted effect of over 45% in size. Note: potency is the fitted concentration of half-maximal effect. The method in brief:
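Cells were seeded, left 5 h at 37 C and 5% CO2, then dosed with compound in DMSO for 16 h. After the beta-lactamase FRET read, CellTiter-Glo was added and luminescence measured 30 min later.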

Experiment [4] can be described thus: qHTS assay to identify small molecule antagonists of the farnesoid-X-receptor (FXR) signaling pathway - cell viability counter screen (AID 743221; active = well fitted cell-killing curve with a large enough effect in the repeat runs, not every such curve was filed as active; note: nearly all actives have a fitted effect of over 50% in size; note: potency is the fitted concentration of half-maximal effect). Put shortly: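 HEK 293T FXR-bla cells, 5 h pre-incubation; compound + CDCA 50 uM final, 16 h, 37 C; beta-lactamase FRET read first, then CellTiter-Glo luminescence, 30 min RT.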
In experiment [5] the target is Vitamin D3 receptor (Homo sapiens) (UniProt P11473). The experiment is described as follows: qHTS assay to identify small molecule antagonists of the vitamin D receptor (VDR) signaling pathway (AID 743223; active = well fitted inhibition curve with a large enough effect in the signal ratio in the repeat runs, not every such curve was filed as active; the % refers to the signal ratio). Put shortly: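 Beta-lactamase reporter read-out: FRET substrate fluorescence after 2 h at room temperature, following 16 h exposure of VDR-bla cells to test compound plus 3 nM (final) 1alpha,25-dihydroxyvitamin D3 agonist at 37C.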
Vitamin D3 receptor (Homo sapiens), sequence (P11473 whole entry, looked up): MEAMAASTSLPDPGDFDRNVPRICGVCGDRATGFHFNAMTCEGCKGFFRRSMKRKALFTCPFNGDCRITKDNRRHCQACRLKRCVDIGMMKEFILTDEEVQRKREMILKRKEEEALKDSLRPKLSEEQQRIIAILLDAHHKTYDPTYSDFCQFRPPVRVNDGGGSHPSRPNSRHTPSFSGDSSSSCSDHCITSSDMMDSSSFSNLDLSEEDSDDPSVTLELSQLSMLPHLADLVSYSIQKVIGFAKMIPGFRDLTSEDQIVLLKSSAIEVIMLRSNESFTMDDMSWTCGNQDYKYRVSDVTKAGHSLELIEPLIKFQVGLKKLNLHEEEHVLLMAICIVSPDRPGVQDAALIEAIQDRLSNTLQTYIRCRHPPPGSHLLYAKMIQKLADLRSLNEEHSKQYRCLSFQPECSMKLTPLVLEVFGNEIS

Experiment [6] can be described thus: qHTS assay to identify small molecule agonists of the vitamin D receptor (VDR) signaling pathway - cell viability counter screen (AID 743224). Note: nearly all actives have a fitted effect of over 50% in size. Note: potency is the fitted concentration of half-maximal effect. The method in brief: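 Cells: VDR-bla, 2,000/well, settled 4 h. Treatment: compounds in DMSO, 16 h, 37C/5% CO2. Readout: CellTiter-Glo luminescence after 30 min RT.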
A short description of experiment [7]: qHTS assay to identify small molecule agonists of the NFkB signaling pathway - cell viability counter screen (AID 1159515; calls by dose curve; note: nearly all actives have a fitted effect of over 55% in size; note: potency is the fitted concentration of half-maximal effect). The method in brief:
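Cells are seeded (2,000 NFkB-bla ME-180 per well), rested overnight, and dosed with DMSO-dissolved compounds for 5 hr at 37 C. Viability is then read by CellTiter-Glo luminescence after 30 min at room temperature.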

Experiment [8] is described as follows: qHTS assay to identify small molecule agonists of the endoplasmic reticulum stress response signaling pathway - cell viability counter screen (AID 1159517; calls by dose curve; note: nearly all actives have a fitted effect of over 50% in size; note: potency is the fitted concentration of half-maximal effect). The method in brief: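 Steps: seed 1,500 ESRE-bla HeLa cells per well; incubate overnight at 37 C, 5% CO2; add compounds in DMSO for 5 hr; run FRET substrate 2 hr RT; add CellTiter-Glo, wait 30 min, read luminescence.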

Experiment [9] in a line: qHTS assay to identify small molecule antagonists of the retinoid-related orphan receptor gamma (ROR-gamma) signaling pathway - cell viability counter screen (AID 1159520). Note: nearly all actives have a fitted effect of over 50% in size. Note: potency is the fitted concentration of half-maximal effect. Put shortly: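 Tet-on ROR gamma CHO cells were given compounds for 2 hr, then doxycycline hyclate at 1 uM final, and incubated 16 hr at 37 C. Viability was measured as ATP content by CellTiter-Glo luminescence.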

The target of experiment [10] is Nuclear receptor ROR-gamma (Homo sapiens) (UniProt P51449). Description: qHTS assay to identify small molecule antagonists of the retinoid-related orphan receptor gamma (ROR-gamma) signaling pathway (AID 1159521; note: nearly all actives have a fitted effect of over 50% in size; note: potency is the fitted concentration of half-maximal effect). Put shortly: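 Luminescence readout (ONE-Glo, 30 min RT) after 16 h doxycycline induction; loss of signal scored as antagonism. CHO cells with TET-inducible RORγ and RORE-LUC reporter; compounds added 2 h before 1 uM final doxycycline.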

Experiment [11] can be described thus: qHTS assay to identify small molecule agonists of the AP-1 signaling pathway - cell viability counter screen (AID 1159525; calls by dose curve; note: nearly all actives have a fitted effect of over 55% in size; note: potency is the fitted concentration of half-maximal effect). The method in brief: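 Same-well cytotoxicity counter screen of the Tox21 10K library in ME-180 cells. The readout is ATP-dependent luminescence after 5 h compound treatment. Data are normalised to DMSO and tetra n-octyl ammonium bromide controls.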

For experiment [12], the target named is Retinoic acid receptor RXR-alpha (Homo sapiens) (UniProt P19793). Description: qHTS assay to identify small molecule agonists of the RXR signaling pathway (AID 1159527; calls by dose curve; note: nearly all actives have a fitted effect of over 35% in size). Put shortly:
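Agonist mode; 9-cis retinoic acid positive control. HEK 293T UAS-bla reporter cells, 2% charcoal-stripped FBS, 16 hr compound exposure at 37 C/5% CO2. LiveBLAzer B/G FRET substrate 2 hr RT; ex 405, em 460/530 nm.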

Experiment [13] can be described thus: qHTS assay to identify small molecule agonists of the RXR signaling pathway - cell viability counter screen (AID 1159529). Note: nearly all actives have a fitted effect of over 50% in size. Note: potency is the fitted concentration of half-maximal effect. Put shortly:
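Luminescence from CellTiter-Glo (30 min, RT) measured viability in the same wells as the beta-lactamase reporter readout. Cells: GeneBLAzer RXR-alpha HEK 293T, 2% charcoal-stripped FBS. Compound exposure 16 hr, 37 C.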

Experiment [14] can be described thus: qHTS assay to identify small molecule antagonists of the vitamin D receptor (VDR) signaling pathway - cell viability counter screen (AID 743225). Note: nearly all actives have a fitted effect of over 50% in size. Note: potency is the fitted concentration of half-maximal effect. The method in brief:
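Viability counter screen run in the same wells as the beta-lactamase reporter assay: HEK 293T VDR-UAS-bla cells, 16 h compound exposure at 37C with 3 nM (final) 1-alpha,25-dihydroxyvitamin D3. CellTiter-Glo luminescence, 30 min, room temperature.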

For experiment [15], the target named is Bile acid receptor (Homo sapiens) (UniProt Q96RI1). The experiment is described as follows: qHTS assay to identify small molecule agonists of the farnesoid-X-receptor (FXR) signaling pathway (AID 743220; active = well fitted activation curve with a large enough effect in the signal ratio in the repeat runs, not every such curve was filed as active; the % refers to the signal ratio). The method in brief: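 FXR-UAS-bla HEK 293T cells carrying a UAS-driven beta-lactamase reporter were plated for 5 h at 37C/5% CO2, then exposed to DMSO-dissolved Tox21 10K compounds for 16 h at 37C. A LiveBLAzer B/G FRET substrate was loaded for 2 h at room temperature before fluorescence reading.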
Bile acid receptor (Homo sapiens), sequence (Q96RI1 whole entry, looked up): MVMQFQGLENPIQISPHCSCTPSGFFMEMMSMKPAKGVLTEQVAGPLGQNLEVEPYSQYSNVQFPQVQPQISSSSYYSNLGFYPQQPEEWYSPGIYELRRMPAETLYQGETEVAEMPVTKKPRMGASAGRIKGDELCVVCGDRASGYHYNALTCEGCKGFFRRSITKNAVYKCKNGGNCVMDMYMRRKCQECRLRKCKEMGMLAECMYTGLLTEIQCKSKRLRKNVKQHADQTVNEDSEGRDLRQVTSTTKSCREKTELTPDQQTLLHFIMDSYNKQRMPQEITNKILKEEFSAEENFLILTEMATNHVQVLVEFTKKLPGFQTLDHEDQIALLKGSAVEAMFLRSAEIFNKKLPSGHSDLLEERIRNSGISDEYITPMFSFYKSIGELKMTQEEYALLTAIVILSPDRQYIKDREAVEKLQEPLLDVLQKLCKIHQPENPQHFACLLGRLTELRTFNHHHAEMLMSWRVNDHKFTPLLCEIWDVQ

Experiment [16] concerns the target Peroxisome proliferator-activated receptor delta (Homo sapiens) (UniProt Q03181). Description: qHTS assay to identify small molecule agonists of the peroxisome proliferator-activated receptor delta (PPARd) signaling pathway (AID 743212; calls by dose curve). Put shortly: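 Read-out: beta-lactamase FRET fluorescence after 2 h room-temperature incubation with LiveBLAzer B/G substrate. Cells were HEK293H carrying a UAS-bla reporter for PPARd, treated at 37 C with DMSO-dissolved compounds.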

Experiment [17] shares this target. The experiment is described as follows: qHTS assay to identify small molecule antagonists of the peroxisome proliferator-activated receptor delta (PPARd) signaling pathway (AID 743215; active = well fitted inhibition curve with a large enough effect in the signal ratio in the repeat runs, not every such curve was filed as active; the % refers to the signal ratio;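 note: cells stimulated with agonist L165041 at 300 nM final during compound exposure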; note: potency is the fitted concentration of half-maximal effect). The method in brief:
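Cells: HEK293H with a UAS-driven beta-lactamase reporter responsive to PPARd. Compounds were co-added with L165041 (300 nM, final) and incubated 17 h at 37 C before a 2 h room-temperature FRET substrate step and fluorescence reading.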

Experiment [18] in a line: qHTS assay to identify small molecule agonists of the AP-1 signaling pathway (AID 1159526; calls by dose curve).
Experiment [19] deals with Vitamin D3 receptor (Homo sapiens) (UniProt P11473). Description: qHTS assay to identify small molecule agonists of the vitamin D receptor (VDR) signaling pathway (AID 743222; calls by dose curve). Put shortly: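 Cells carrying a VDR-driven beta-lactamase reporter are seeded at 2,000 per well and rested 4 h. Compounds in DMSO are added for 16 h at 37C, and FRET substrate fluorescence is measured after 2 h at room temperature.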

Structures are written as SMILES. Results filed as inconclusive are left out. Activity calls are given as the source filed them. Unless noted, calls come from the whole dose curve; as a rule, active = well fitted curve in the direction sought with a large enough effect in the repeat runs; inconclusive = weak or mixed curves; inactive = no such curve, though single readings can be large; an effect the other way counts as inactive or inconclusive.

Retinoic acid receptor RXR-alpha (Homo sapiens), sequence (P19793 whole entry, looked up): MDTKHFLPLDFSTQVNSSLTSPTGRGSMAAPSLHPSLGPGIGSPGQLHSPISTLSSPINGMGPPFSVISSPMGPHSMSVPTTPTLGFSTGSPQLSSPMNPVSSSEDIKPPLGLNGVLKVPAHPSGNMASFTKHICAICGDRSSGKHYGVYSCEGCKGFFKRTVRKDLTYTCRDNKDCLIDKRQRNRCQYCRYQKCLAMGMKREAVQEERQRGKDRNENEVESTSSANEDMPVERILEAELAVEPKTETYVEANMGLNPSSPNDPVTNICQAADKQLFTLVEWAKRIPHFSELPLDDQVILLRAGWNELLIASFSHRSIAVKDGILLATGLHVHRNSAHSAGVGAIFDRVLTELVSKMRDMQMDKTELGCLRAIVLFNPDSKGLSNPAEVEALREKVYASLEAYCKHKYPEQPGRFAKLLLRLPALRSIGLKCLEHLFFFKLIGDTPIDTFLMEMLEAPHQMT
Peroxisome proliferator-activated receptor delta (Homo sapiens), sequence (Q03181 whole entry, looked up): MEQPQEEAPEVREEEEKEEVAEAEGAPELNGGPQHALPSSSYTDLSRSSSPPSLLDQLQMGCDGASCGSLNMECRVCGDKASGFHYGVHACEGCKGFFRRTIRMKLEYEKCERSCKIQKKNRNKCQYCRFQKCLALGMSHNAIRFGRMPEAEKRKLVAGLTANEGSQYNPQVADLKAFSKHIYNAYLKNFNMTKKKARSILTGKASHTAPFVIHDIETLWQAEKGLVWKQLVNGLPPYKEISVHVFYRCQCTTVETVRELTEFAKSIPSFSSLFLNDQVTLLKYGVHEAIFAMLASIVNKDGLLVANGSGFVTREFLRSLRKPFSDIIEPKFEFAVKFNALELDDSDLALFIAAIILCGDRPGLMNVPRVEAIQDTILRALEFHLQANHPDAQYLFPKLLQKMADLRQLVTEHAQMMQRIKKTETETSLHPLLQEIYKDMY

On to `CCOC(=O)O[C@]1(C(=O)OCCl)CC[C@H]2[C@@H]3CCC4=CC(=O)C=C[C@]4(C)[C@H]3[C@@H](O)C[C@@]21C`, for which the Potency result in [1], in experiment [2], in experiment [3], in experiment [4], in experiment [5] and in experiment [6] was “inactive” each time. Besides, the Potency result in [7], in [8], in experiment [9], in [10], in [11] and in [12] was “inactive” each time. Also, the Potency result in experiment [13] is “inactive”.
As to `Cc1cc(O)c(C(C)(C)C)cc1C(C)(C)C`, the Potency is 34.7 µM (active) in experiment [1]; 49 µM (active) in experiment [2]; 54.9 µM (active) in experiment [3]; 49 µM (active) in experiment [4]; 19.5 µM (active) in experiment [6]; 21.9 µM (active) in experiment [14]. Besides, the Potency in experiment [7] is 49 µM (active); in [8] it was 24.5 µM (active); in experiment [9] it was 54.5 µM (active); in [10] it was 54.5 µM (active); in experiment [11], 21.9 µM (active); in experiment [13] it was 21.9 µM (active).
Regarding `CC(C)(C)c1ccc(C(=O)CCCN2CCC(OC(c3ccccc3)c3ccccc3)CC2)cc1`, the Potency was 16.8 µM (active) in [1]; 26.6 µM (active) in [3]; 23.9 µM (active) in experiment [7]; 23.9 µM (active) in [8]; 21.1 µM (active) in experiment [9]; 11.9 µM (active) in [10]. For the same compound, the Potency in [11] and in experiment [13] was 15.1 µM (active) each time. Moreover, in experiment [15], the Potency entry is “inactive”.
`Cc1[nH]nc2c1N=C(c1ccccc1Cl)c1cc([N+](=O)[O-])ccc1N2`: the Potency entry in [16], in experiment [4] and in [7] was “inactive” throughout. For the same compound, the Potency in [17] is 24.5 µM (active); in [6], 5.49 µM (active); in [14], 21.9 µM (active); in experiment [8] it was 43.6 µM (active); in [9], 54.5 µM (active); in [10] it was 21.7 µM (active). Besides, the Potency in [11] was 30.9 µM (active); in [13] it was 34.7 µM (active).
Consider `COc1cc(/C=C/C(=O)O[C@H]2CC[C@]34C[C@]35CC[C@]3(C)[C@@H]([C@H](C)CCC=C(C)C)CC[C@@]3(C)[C@@H]5CC[C@H]4C2(C)C)ccc1O`, for which the Potency result in [16], in [1], in experiment [17], in [2], in [15] and in [4] was “inactive” each time. Also, the Potency result in experiment [5], in experiment [6], in [14], in experiment [7], in experiment [8] and in experiment [9] was “inactive” throughout. Moreover, the Potency result in [10], in [11], in [12] and in experiment [13] was “inactive” each time.
As for `CCCCCCC[N+](CC)(CC)CCCCc1ccc(Cl)cc1`, the Potency result in [1], in experiment [3], in experiment [4], in [5], in experiment [14] and in experiment [7] was “inactive” each time. For the same compound, the Potency entry in experiment [8], in experiment [9], in experiment [10], in [11] and in [18] was “inactive” in each case.
Take `CCCCN1CCCC[C@H]1C(=O)Nc1c(C)cccc1C`: the Potency entry in [16], in [17], in experiment [4], in experiment [19], in experiment [5] and in [6] was “inactive” in each case. Also, the Potency entry in [14], in [7], in [8], in experiment [9], in experiment [10] and in experiment [11] was “inactive” throughout. Besides, in experiment [12], the Potency result was “inactive”.
